# Assay results from PubChem BioAssay AID651640 (Broad Institute, 2012).
# The campaign covered roughly 350,000 compounds. About 6,000 (1.7%) were called active. Another 5% or so got no clear call; they are omitted. Only a selection was taken, and actives are over-represented in it overall. Unmarked numbers belong to inactive results. Rule as the data show it: active = CPE inhibition above about 20% (passing the limit was not always enough); inconclusive = no clear call, values can overlap the other calls; tested in BHK-21 cells.
# Assay: protection of cells from dengue 2 killing – plate reader, single concentration, primary screen (AID 651640);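 also: 0% = median of neutral control wells and 100% = median of positive control wells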
# Details: DENV2-infected cells, cytopathic effect rescue, at 9.99 µM, stronger effect = higher value
row,Compound,CPE inhibition
1,C[C@H]1CN([C@@H](C)CO)C(=O)c2ccccc2-c2ccccc2CO[C@H]1CN(C)S(=O)(=O)c1ccccc1C#N,-1.68%
2,COc1ccc2c3c([nH]c2c1)[C@H](CO)N(Cc1nccs1)CC31CCN(Cc2ccncc2)CC1,6.23%
3,C[C@@H]1CCCCO[C@H](CN(C)S(=O)(=O)c2cccs2)[C@@H](C)CN([C@@H](C)CO)C(=O)c2cc(NC(=O)Nc3ccc4c(c3)OCO4)ccc2O1,2.44%
4,Cc1ccc(S(=O)(=O)Nc2ccc3c(c2)C(=O)N([C@@H](C)CO)C[C@@H](C)[C@@H](CN(C)Cc2ccncc2)O3)cc1,2.98%
5,CO[C@@H]1CN(C)C(=O)c2cc(NC(=O)NC3CCCCC3)ccc2OC[C@H](C)N(CC2CC2)C[C@H]1C,5.48%
6,CCNC(=O)[C@H]1[C@H](CO)[C@H]2Cn3c(cccc3=O)[C@@H]1N2Cc1cc(F)ccc1F,-7.97%
7,Cc1ccc(S(=O)(=O)N(C)C[C@H]2OCCCC[C@@H](C)Oc3ccc(NS(C)(=O)=O)cc3C(=O)N([C@H](C)CO)C[C@@H]2C)cc1,24.2% (active)
8,Cc1noc(C)c1S(=O)(=O)N(C)C[C@@H]1OCCCC[C@H](C)Oc2ccc(NC(=O)Nc3ccc4c(c3)OCO4)cc2C(=O)N([C@H](C)CO)C[C@@H]1C,-3.84%
9,COc1ccc2c3c(n(C)c2c1)[C@@H](CO)N(CC1CC1)CC31CCN(C(=O)c2cccc(F)c2)CC1,-5.77%
10,N#C[C@H]1[C@@H](c2ccccc2-c2ccccc2F)[C@@H](CO)N1C(=O)C1CCC1,-1.39%
11,CN(C)CC(=O)N[C@@H]1CC[C@H](CC(=O)O)O[C@H]1CO,8.44%
12,CC(=O)N1[C@H](CN(CC2CCC2)C(=O)CN(C)C)[C@@H](c2ccccc2)[C@@H]1CO,-6.71%
13,CCCN(C)C[C@H]1Oc2ncc(-c3ccccc3OC)cc2C(=O)N([C@H](C)CO)C[C@@H]1C,14.5%
14,COc1ccccc1-c1sc2ccccc2c1-c1ccc(Br)nc1,24.6% (active)
15,COc1ccc(/C=C/C(=O)c2ccc(OC)cc2O)cc1,64.1% (active)
16,C[C@]1(C(=O)NCCc2c[nH]c3ccccc23)C=C[C@@H](Cc2ccccc2)N1C(=O)c1ccccc1,40.2% (active)
17,CCCCCCNC(=O)O[C@]12C[C@@H](C(=O)OC)[C@@H](C(=O)OC)C[C@@]1(O)CN(S(=O)(=O)c1ccc(C)cc1)C2,-1.36%
18,C[C@@H]1CN([C@H](C)CO)S(=O)(=O)c2ccc(C3=CCCC3)cc2O[C@H]1CN(C)C(=O)Nc1ccc2c(c1)OCO2,21.4% (active)
19,C[C@H]1CN([C@@H](C)CO)C(=O)Cc2cc(NC(=O)C3CCCCC3)ccc2O[C@H]1CN(C)C(=O)Nc1ccc(C(F)(F)F)cc1,-1.37%
20,CN(C)C(=O)c1cccc(-c2ccc([C@H]3[C@H](CO)N4C(=O)CN(C(=O)Cc5ccccc5)C[C@@H]34)cc2)c1,4.14%
21,CCC(=O)N(C)C[C@H]1Oc2ncc(C#C[C@@H](C)O)cc2C(=O)N([C@@H](C)CO)C[C@H]1C,9.17%
22,C[C@@H](NC(=O)C[C@@H]1CC[C@@H]2[C@H](COC[C@@H](O)CN2C(=O)Nc2cccc(F)c2)O1)c1ccccc1,24.3% (active)
23,CCNC(=O)C[C@@H]1CC[C@@H]2[C@H](COc3ccc(NC(=O)Nc4cccc(C)c4)cc3C(=O)N2C)O1,-13.2%
24,COc1ccc(CN2[C@@H](CC(=O)O)c3cc(F)ccc3S2(=O)=O)cc1,-4.72%
25,COCCn1c(SCC(=O)Nc2ccc(F)cc2F)nc2c(c1=O)SCC2,-1.37%
26,O=C1O[C@@H](c2ccccc2)[C@@H](c2ccccc2)N2[C@@H](c3ccccc3OCCO)[C@]3(C(=O)Nc4ccc(C#CC5(O)CCCCCC5)cc43)[C@@H](C(=O)N3CCCCCCC3)[C@H]12,-1.79%
27,CO[C@@H]1CN(C)C(=O)c2cc(NS(=O)(=O)c3ccc(Cl)cc3)ccc2OC[C@H](C)NC[C@@H]1C,-4.08%

row,Compound,CPE inhibition
1,C[C@H](CO)N1C[C@H](C)[C@H](CN(C)C(=O)NC2CCCCC2)Oc2c(NC(=O)C3CC3)cccc2C1=O,20.6% (active)
2,C[C@@H]1CN([C@H](C)CO)C(=O)c2cc(-c3ccccc3F)cnc2O[C@H]1CN(C)C(=O)CN(C)C,-0.853%
3,COCCN1C(=O)N[C@@H](CCc2ccccc2)[C@H](C(C)=O)[C@H]1C,-5.61%
4,CCCNC(=O)C[C@@H]1CC[C@@H]2[C@H](COc3ccc(NC(=O)C4CCOCC4)cc3C(=O)N2C)O1,11.7%
5,CN(C)CC(=O)N1CC2(C1)[C@H](c1ccccc1)[C@H](CO)N2C(=O)C1CC1,24.3% (active)
6,C/C=C/c1cnc2c(c1)C(=O)N([C@H](C)CO)C[C@H](C)[C@@H](CN(C)C(=O)Nc1ccc(C(F)(F)F)cc1)O2,-8.88%
7,Nc1ncnc2c1ncn2[C@@H]1O[C@H](C(=O)N[C@@H](CCc2ccccc2)C(=O)N2CCCN(Cc3cccs3)CC2)[C@@H](O)[C@H]1O,-8.03%
8,O=C(c1ccncc1)N1CC(=O)N2[C@H](CO)[C@@H](c3ccc(-c4cccnc4)cc3)[C@H]2C1,-6.23%
9,CCCNC(=O)N1C[C@H](C)[C@H](OC)CN(C)C(=O)c2cc(NC(=O)CC)ccc2OC[C@H]1C,-0.559%
10,C/C=C/c1cnc2c(c1)C(=O)N([C@@H](C)CO)C[C@@H](C)[C@@H](CN(C)C(=O)c1cnccn1)O2,2.38%
11,COc1ccc(/C(C)=N/NC(=O)CCC(=O)Nc2ccc(Cl)cc2Cl)c(OC)c1,-1.9%
12,O=C(NNC(=O)c1ccccc1O)c1ccccc1O,48.5% (active)
13,O=C(c1ccc(C(F)(F)F)cc1)N1CCC(=O)N([C@H](COCc2ccccc2)Cc2ccccc2)CC1,-2.73%
14,O=S(=O)(c1ccc(F)cc1)N1CC[C@@H]2[C@@H](CO)Nc3ccc(-c4ccccc4F)cc3[C@@H]21,77.9% (active)
15,O=C(CCC(=O)c1ccccc1)NCc1cccc(C(F)(F)F)c1,-5.25%
16,O=C(C[C@@H]1CC[C@H]2[C@@H](COC[C@H](O)CN2S(=O)(=O)c2ccccc2)O1)NCCN1CCCC1,-4.25%
17,CCN(CC)S(=O)(=O)c1ccc(OC)c(NC(=O)CCc2c(C)noc2C)c1,-4.63%
18,C[C@@H]1CN([C@@H](C)CO)S(=O)(=O)c2ccc(-c3cccc(C(=O)N(C)C)c3)cc2O[C@@H]1CN(C)C,-3.85%
19,O=C(C[C@@H]1CC[C@@H]2[C@H](COC[C@@H](O)CN2S(=O)(=O)c2ccccc2)O1)NCC1CCCCC1,-12.1%
20,OC[C@H]1[C@H](c2ccc(-c3cccnc3)cc2)[C@H]2CN(Cc3ccccn3)CCCCN21,3.13%
21,COCC(=O)Nc1ccc2c(c1)C(=O)N(C)C[C@@H](OC)[C@H](C)CN(C(=O)c1cccnc1)[C@H](C)CO2,7.26%
22,C[C@@H]1CN([C@@H](C)CO)S(=O)(=O)c2ccc(C#CCC3CCCC3)cc2O[C@@H]1CN(C)C,-3.23%
23,O=C(C[C@@H]1CC[C@H]2[C@@H](COC[C@@H](O)CN2C(=O)c2ccc3c(c2)OCO3)O1)NC1Cc2ccccc2C1,35.1% (active)
24,CCNC(=O)[C@@H]1[C@@H](CO)[C@@H]2Cn3c(ccc(C4=CCCCC4)c3=O)[C@@H]2N1Cc1ccccc1F,2.99%
25,N#C[C@@H]1[C@@H](c2ccc(C#Cc3cccc(F)c3)cc2)[C@@H](CO)N1C(=O)C1CCC1,-2.98%
26,C[C@@H]1CN([C@@H](C)CO)C(=O)c2cc(C3=CCCC3)cnc2O[C@@H]1CN(C)C(=O)Cc1ccncc1,-2.39%
27,Cc1noc(C)c1S(=O)(=O)N(C)C[C@@H]1OCCCC[C@H](C)Oc2ccc(NC(=O)NC(C)C)cc2C(=O)N([C@H](C)CO)C[C@@H]1C,51.8% (active)

row,Compound,CPE inhibition
1,C[C@@H]1CN([C@@H](C)CO)C(=O)c2cccc(NC(=O)c3ccc(-c4nccs4)cc3)c2O[C@@H]1CN(C)S(=O)(=O)c1ccccc1,-5.21%
2,O=C(c1ccccn1)N1CC2(C1)[C@@H](c1ccccc1)[C@@H](CO)N2C(=O)C1CCCCC1,4.48%
3,C[C@H]1CN([C@@H](C)CO)S(=O)(=O)c2ccc(C#Cc3ccncc3)cc2O[C@@H]1CN(C)C(=O)Nc1ccc2c(c1)OCO2,13.3%
4,Cc1cccc(C)c1NC(=O)CNC(=O)c1ccc(N2CCOCC2)c([N+](=O)[O-])c1,-8.12%
5,O=C(C[C@H]1CC[C@@H]2[C@H](COC[C@H](O)CN2S(=O)(=O)c2ccc(F)cc2)O1)NCCN1CCCCC1,-7.98%
6,C[C@H]1CN([C@@H](C)CO)C(=O)c2cccc(NC(=O)C3CCCCC3)c2O[C@H]1CN(C)Cc1ccc(C(F)(F)F)cc1,12.9%
7,Cc1ccc2cc(C)c(N3CCN(c4ccc(F)cc4)CC3)nc2c1,-3.88%
8,CCN(CC(=O)NCC(=O)Nc1cccc(C)c1C)Cc1ccccc1,61.4% (active)
9,CCCC#Cc1ccc([C@@H]2[C@@H](C#N)N(C(=O)C3CCCC3)[C@@H]2CO)cc1,-5.75%
10,COc1cccc(-c2ccc3c(c2)O[C@H](CN(C)C(=O)C2CCOCC2)[C@H](C)CN([C@H](C)CO)S3(=O)=O)c1,-2.8%
11,O=C(NCC[C@H]1CC[C@@H](NC(=O)c2ccncc2)[C@@H](CO)O1)Nc1ccc(Cl)cc1,3.84%
12,O=S(=O)(Cc1ccccc1)N1CCCCN2[C@@H](CO)[C@@H](c3ccc(-c4ccc(F)cc4)cc3)[C@@H]2C1,-23%
13,O=C(c1cccnc1)N1CC[C@H]2[C@H](CO)Nc3ccc(-c4ccc(F)cc4)cc3[C@H]21,1.83%
14,Cc1ccccc1S(=O)(=O)N1[C@H](C#N)[C@H](c2ccccc2)[C@@H]1CO,119% (active)
15,COc1ccc(S(=O)(=O)N(C)C[C@@H]2Oc3ccc(NC(=O)Cc4ccccc4)cc3CC(=O)N([C@@H](C)CO)C[C@H]2C)cc1,-3.88%
16,CC(C)NC(=O)N(C)C[C@@H]1Oc2ncc(C3=CCCCC3)cc2C(=O)N([C@H](C)CO)C[C@@H]1C,4.71%
17,C[C@@H]1CN([C@H](C)CO)C(=O)c2cc(C#CC3CCCC3)cnc2O[C@@H]1CN(C)C(=O)C1CCC1,0.319%
18,COc1ccc(NC(=O)Nc2ccc3c(c2)C(=O)N([C@@H](C)CO)C[C@@H](C)[C@@H](CN(C)Cc2ccncc2)OCCCC[C@@H](C)O3)cc1,-9.1%
19,CCCC(=O)N1CCC2(CC1)CN(C(=O)C1CCCCC1)[C@@H](CO)c1[nH]c3cc(OC)ccc3c12,0.105%
20,CO[C@@H]1CN(C)C(=O)c2ccc(NC(=O)NC(C)C)cc2OC[C@@H](C)N(C(=O)NC(C)C)C[C@H]1C,9.11%
21,C[C@H]1CN([C@@H](C)CO)S(=O)(=O)c2ccc(C#Cc3cccc(F)c3)cc2O[C@@H]1CN(C)S(=O)(=O)c1cn(C)cn1,-0.538%
22,CN1OC[C@@H]2CN(C(=O)c3cccc4ccccc34)[C@H](c3ccc(N4CCCCC4)cc3)C[C@@H]21,1.89%
23,C[C@@H]1CN([C@H](C)CO)C(=O)c2cccc(NC(=O)Nc3ccc4c(c3)OCO4)c2O[C@H]1CN(C)S(=O)(=O)c1ccccc1,-7.78%
24,C[C@@H]1CCCCO[C@@H](CN(C)C(=O)Nc2ccc(C(F)(F)F)cc2)[C@H](C)CN([C@H](C)CO)C(=O)c2cc(NC(=O)C3CCCCC3)ccc2O1,22.5% (active)
25,O=C(NCC[C@H]1CC[C@@H](NC(=O)C2CCCCC2)[C@@H](CO)O1)c1ccc(F)cc1,50.9% (active)
26,O=C(NCC[C@H]1CC[C@H](NC(=O)C2CC2)[C@@H](CO)O1)c1ccc(F)cc1,-6.48%
